FBW7 act – FBW7 E3 ligase activators, primary screen, biochemical, AlphaScreen, human | F-box/WD repeat-containing protein 7 (Homo sapiens), Q969H0 | AlphaScreen FBW7–phospho-cyclin E peptide binding, activator screen | normalized activity (activation), % at 26.1 µM | 650,000 compounds, 0.13% hits; in the data active means normalized activity above about 1.9%;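 further: purified mutant Fbw7 with reduced substrate affinity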
TEAD-YAP block – TEAD-YAP interaction inhibition, primary screen, TEAD-YAP interaction inhibitor project, luminescence, HEK-TIYL cells; TEAD-Gal4/YAP UAS-luciferase luminescence; AID 1259422, 2018; inhibition, % at 9.12 µM; 640,000 compounds, 1.4% hits; in the data active means inhibition above about 32%;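 further: 0% = median of test compound wells and 100% = reference inhibitor wells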
MITF primary – MITF inhibitors, primary screen, biochemical, AlphaScreen, human; Microphthalmia-associated transcription factor (Homo sapiens), O75030; AlphaScreen MITF homodimerization, bead proximity signal; inhibition, % at 2.6 µM; 650,000 compounds, 0.91% hits; in the data active means inhibition above about 50%;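 further: 0% = vehicle wells with protein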
Target sequence (O75030 whole entry, looked up): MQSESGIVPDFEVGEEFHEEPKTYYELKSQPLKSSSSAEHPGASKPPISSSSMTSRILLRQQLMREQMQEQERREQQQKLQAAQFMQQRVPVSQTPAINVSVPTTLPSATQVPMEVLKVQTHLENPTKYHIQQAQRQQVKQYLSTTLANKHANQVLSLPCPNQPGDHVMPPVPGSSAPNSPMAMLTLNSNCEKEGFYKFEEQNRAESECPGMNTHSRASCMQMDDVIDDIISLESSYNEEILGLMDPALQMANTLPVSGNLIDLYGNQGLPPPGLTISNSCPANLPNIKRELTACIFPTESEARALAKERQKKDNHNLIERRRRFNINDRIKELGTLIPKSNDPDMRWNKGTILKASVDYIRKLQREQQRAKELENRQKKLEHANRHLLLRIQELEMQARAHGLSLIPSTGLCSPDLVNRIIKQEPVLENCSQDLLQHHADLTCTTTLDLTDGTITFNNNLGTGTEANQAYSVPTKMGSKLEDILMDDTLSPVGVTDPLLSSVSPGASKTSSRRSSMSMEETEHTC
GPR151 activ – activators of human GPR151, primary screen, cell-based, PathHunter beta-arrestin, luminescence; 650,000 compounds, 1% hits; PathHunter beta-arrestin GPR151 cells; activation, % at 11.2 µM; G-protein coupled receptor 151 (Homo sapiens), Q8TDV0; in the data active means activation above about 4.9%;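 further: 0% = median of compound wells and 100% = cells with positive control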
The depositor's hits bear a star; ! = a repeat was not active. In the library only some 3.5% were active in any assay of this set; here they are far more common.

SMILES	FBW7 act	TEAD-YAP block	MITF primary	GPR151 activ
N[C@H](Cc1ccc(Cl)cc1)c1nc2ccc(-c3cn[nH]c3)cc2c(=O)[nH]1	-0.6	94.1*	10.9	-0.6
CCOc1ccc(/C(O)=C2/C(=O)C(=O)N(Cc3cccnc3)C2c2ccc(F)cc2)c(C)c1 (configuration not stated)	0.0	5.7	2.6	0.7
CCNC(=S)N1CCN(c2ccccc2OC)CC1	-0.1	0.7	-9.1	1.4
CCOc1ccc(N(C(C)C(=O)Nc2cc(Cl)ccc2OC)S(C)(=O)=O)cc1 (configuration not stated)	0.0	32.5*	3.6	0.8
COc1ccc(-n2c(/C=C/N(C)C)c([N+](=O)[O-])c3ccc(O)c(CN(C)C)c32)cc1	0.2	37.6*	5.4	-0.6
COc1cc(Nc2nc(NCCO)c3ncn(-c4ccccc4)c3n2)cc(OC)c1OC	0.0	27.8	0.3	0.4
O=C1N(CN2CCN(c3ccc(F)cc3)CC2)c2ccccc2C12OCCO2	0.1	13.6	-38.8	0.4
Oc1cccc(/C=N/NC(=S)Nc2cccnc2)c1O	-0.9	40.0*	112.3*	-2.1
Cc1ccc(-n2ncc3c(SCC(=O)NCc4ccco4)ncnc32)c(C)c1	0.2	38.7*	6.0	-1.5
COc1cc(OC)c(C(=O)NCC(C)(C)CN(C)C)cc1OC	0.1	2.4	2.9	1.3
Cc1ccccc1CN1CCN2C(=O)[C@@H]3CCCN3C(=O)[C@H]2C1	0.8	45.8*	17.2	-0.9
COc1ccc(COCC(O)CN2CCN(c3ccccc3OC)CC2)cc1OC (configuration not stated)	-0.1	2.6	17.0	-0.5
c1ccc(Nc2nc(Nc3ccc4ncccc4c3)nc3c2ncn3-c2ccccc2)cc1	0.8	42.1*	7.1	-2.1
C1=Nc2ccccc2SC(c2cccnc2)=C1	-0.1	86.0*	-4.4	-11.1
Cc1ccc(NC(=O)C(=O)NCC2CCCN2S(=O)(=O)c2ccc(C)cc2)cc1 (configuration not stated)	1.0	4.4	8.1	-0.6
Cc1cccc(N2C(=O)NC(=O)/C(=C\c3cccc(O)c3)C2=O)c1	-0.3	-2.5	3.8	0.5
CCNC(=O)N1CCCC(N2CCN(Cc3ccc4c(c3)OCO4)CC2)C1 (configuration not stated)	0.1	-1.9	9.1	0.3
COc1c(O)ccc(/C=N/NC(=O)COc2c(C)ccc(C)c2C)c1[N+](=O)[O-]	0.3	54.2*	7.4	0.3
COc1cc([N+](=O)[O-])cc(/C=N/NC(=O)c2ccccc2O)c1O	-0.2	-13.0	78.7*	-0.1
CC(C)n1c(Nc2ccccn2)nc2c(Nc3ccc(Oc4ccccc4)cc3)ncnc21	0.1	56.1*	1.2	0.7
O=C(Nc1cccc(O)c1)c1ccc(N2C(=O)c3cccc([N+](=O)[O-])c3C2=O)cc1	0.3	34.2*	15.5	-2.6
COc1cc(C2C(C#N)=C(N)Oc3c2ccc2ccccc32)ccc1O (configuration not stated)	-0.1	57.8*	2.3	1.9
Cc1ccccc1S(=O)Cc1ccc(C(=O)N2CCN(c3ccccn3)CC2)o1 (configuration not stated)	0.1	42.2*	15.0	1.0
COc1ccc(S(=O)(=O)N2c3ccc(C)cc3C(C)=CC2(C)C)cc1	0.1	62.4*	9.9	0.6
Cc1nc(/N=C(\N)Nc2ccccc2)[nH]c(=O)c1C	2.2*	7.1	12.0	-0.2
SMILES	FBW7 act	TEAD-YAP block	MITF primary	GPR151 activ
O=C1CCN(C(=O)c2ccc(-c3nc4ccccc4s3)s2)CC1	0.4	98.9*	12.7	-10.9
N#Cc1ccc(NN2C(=O)c3ccccc3C2=O)c([N+](=O)[O-])c1	0.0	8.9	-0.3	1.0
CC(=O)Nc1nc(-c2ccc3c(c2)CCN3C(C)=O)c(C)s1	0.9	52.9*	-11.8	-0.7
CCn1cc(C(=O)NN)c(=O)c2cc(F)c(N3CCSCC3)cc21	0.0	3.2	15.9	-0.9
Fc1ccccc1-c1cnn2ccc(NCc3cccnc3)nc12	0.0	41.6*	12.7	0.3
COc1ccccc1CN1CCN(C(=O)c2cccc(F)c2)CC1	0.1	4.2	48.5	-0.1
CC(C)(C)c1ccc(C(=O)Nc2cccc(C(=O)O)c2)cc1	0.2	83.6*	9.4	-7.5
COCCNC(=O)/C(C#N)=C/c1cc(C)n(-c2ccccc2)c1C	0.0	64.8*	1.4	-0.4
CC1(C)CC(=O)C=C(NNC(=O)COc2ccccc2)C1	1.9*!	4.8	14.5	-0.5

Source: PubChem BioAssay
